Screening results (PubChem BioAssay)
FBW7 activator – FBW7 E3 ligase activators, primary screen, biochemical, AlphaScreen, human; F-box/WD repeat-containing protein 7 (Homo sapiens), Q969H0; AlphaScreen FBW7–phospho-cyclin E peptide binding, activator screen; normalized activity (activation), % at 26.1 µM; hit rate 0.13% among 650,000; in the data active = normalized activity above about 1.9%;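 note: purified mutant Fbw7 with reduced substrate affinity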
Target sequence (Q969H0 whole entry, looked up): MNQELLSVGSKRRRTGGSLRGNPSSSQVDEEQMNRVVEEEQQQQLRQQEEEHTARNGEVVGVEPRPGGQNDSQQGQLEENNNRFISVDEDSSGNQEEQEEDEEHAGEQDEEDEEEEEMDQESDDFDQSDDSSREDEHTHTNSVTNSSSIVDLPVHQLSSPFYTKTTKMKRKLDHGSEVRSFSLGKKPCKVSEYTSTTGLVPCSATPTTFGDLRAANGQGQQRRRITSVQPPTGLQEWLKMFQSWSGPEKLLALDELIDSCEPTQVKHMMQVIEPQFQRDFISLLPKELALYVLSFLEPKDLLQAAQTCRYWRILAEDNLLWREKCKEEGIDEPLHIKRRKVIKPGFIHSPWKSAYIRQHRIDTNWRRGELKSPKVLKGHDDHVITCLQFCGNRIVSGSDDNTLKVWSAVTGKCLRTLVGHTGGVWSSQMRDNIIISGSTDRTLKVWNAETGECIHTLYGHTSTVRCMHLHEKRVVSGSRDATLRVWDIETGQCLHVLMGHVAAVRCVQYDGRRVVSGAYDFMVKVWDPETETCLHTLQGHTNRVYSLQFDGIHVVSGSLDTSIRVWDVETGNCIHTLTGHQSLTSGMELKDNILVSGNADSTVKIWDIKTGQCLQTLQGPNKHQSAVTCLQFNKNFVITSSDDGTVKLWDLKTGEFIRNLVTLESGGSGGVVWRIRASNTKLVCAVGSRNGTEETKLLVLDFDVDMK
MITF primary – MITF inhibitors, primary screen, biochemical, AlphaScreen, human. inhibition, % at 2.6 µM. hit rate 0.91% among 650,000. AlphaScreen MITF homodimerization, bead proximity signal; in the data active = inhibition above about 50%
TEAD-YAP inh – TEAD-YAP interaction inhibition, primary screen, TEAD-YAP interaction inhibitor project, luminescence, HEK-TIYL cells; TEAD-Gal4/YAP UAS-luciferase luminescence; inhibition, % at 9.12 µM; hit rate 1.4% among 640,000; in the data active = inhibition above about 32%
GPR151 ag – activators of human GPR151, primary screen, cell-based, PathHunter beta-arrestin, luminescence; G-protein coupled receptor 151 (Homo sapiens), Q8TDV0; PathHunter beta-arrestin GPR151 cells; activation, % at 11.2 µM; hit rate 1% among 650,000; AID 1508602, 2020; in the data active = activation above about 4.9%
Hits are given with their value; - = inactive. A selection: hits, their analogues and other compounds. The true share with any hit is near 3.5%.

SMILES	FBW7 activator	MITF primary	TEAD-YAP inh	GPR151 ag
COc1cccc2cc(C(=O)NCCN(C)C)c(=O)oc12	-	-	-	-
Cc1c2oc3c(C)ccc(C(=O)N[C@@H]4C(=O)N[C@H](C(C)C)C(=O)N5CCC[C@H]5C(=O)N(C)CC(=O)N(C)[C@@H](C(C)C)C(=O)O[C@@H]4C)c3nc-2c(C(=O)N[C@@H]2C(=O)N[C@H](C(C)C)C(=O)N3CCC[C@H]3C(=O)N(C)CC(=O)N(C)[C@@H](C(C)C)C(=O)O[C@@H]2C)c(N)c1=O	-	-	95.7	-
CCc1sc(NC(=O)CN2CCCC2)nc1-c1ccccc1	-	-	-	-
CC(=O)Nc1cccc(-c2cccc3cnc(Nc4ccc(-n5cnc(C)n5)cc4)nc23)c1	-	-	57	-
COc1cc2c(cc1OC)C(C(=O)N1CCCCC1)C1c3ccccc3CCN1C2=O (stereo not given)	1.9	-	-	-
CNC(=O)c1ccccc1Nc1cc(Nc2ccc(C(=O)N(C)C)cn2)ncc1C(F)(F)F	-	-	84	-
CCc1ccc2oc(-c3cc(N)ccc3O)nc2c1	-	-	38	-
CC(NS(=O)(=O)c1cccc(Cl)c1)C(=O)Nc1ccc(Br)cc1F (stereo not given)	-	-	-	-
O=C(Nc1cccc(-c2nc3ccccc3c(=O)o2)c1)c1ccccc1	-	-	-	-
CNC(=O)c1ncccc1Nc1cc(Nc2ccc3[nH]ncc3c2)ncc1C(F)(F)F	-	-	-	-
O=C(Nc1ccncc1)OC1CCN(C(=O)[C@@H](O)COc2ccc(Br)cc2)CC1	-	-	-	-
CCOC(=O)C1=CN(Cc2ccc(Cl)cc2)C=C(C(=O)OCC)C1c1ccc(F)cc1	-	-	-	-
Cc1cc(C)n(CC(O)COc2ccc(C(=O)c3ccccc3)cc2)n1 (stereo not given)	-	-	-	-
COc1cc(NC(=O)c2ccccc2F)c(C(=O)O)cc1OC	-	-	-	-
Fc1ccc(Nc2nc3nonc3n3nnnc23)cc1	-	-	45.6	-
CS(=O)(=O)Nc1cccc(-c2cnc3c(Nc4ccc5[nH]ccc5c4)nccn23)c1	-	-	90.0	-
O=C(C(=O)N1CCN(C(=O)c2ccco2)CC1)c1c(-c2ccccc2)cc2ccccn12	-	-	42.3	-
O=C(Nc1cccc(F)c1)c1ccc(Oc2ccccc2)cc1	-	-	-	-
CC1=C(C(=O)Nc2cccc(F)c2)C(c2ccsc2)C2=C(CC(C)(C)CC2=O)N1 (stereo not given)	-	-	53.5	-
COc1ccc(CCNC(=O)c2ccc3nc(Nc4ccc5ncccc5c4)sc3c2)cc1	-	-	32	-
CCC1CCCCN1C(=O)c1cc(COc2ccc3ncccc3c2)on1 (stereo not given)	-	-	49	-
COC(=O)CCCCCNC(=O)COc1ccc(Cl)cc1Cl	-	-	69	-
O=[N+]([O-])c1ccc(-c2nsc3c(N4CCCC4)ncnc23)cc1	-	-	-	-
CC(C)n1c(-c2ccc(C(N)=O)cc2)nc2c(NC3CCN(Cc4ccccc4)CC3)ncnc21	-	-	-	-
O=S(=O)(c1ccc(Br)s1)N(Cc1ccsc1)Cc1ccco1	-	-	-	-
SMILES	FBW7 activator	MITF primary	TEAD-YAP inh	GPR151 ag
CCCS(=O)(=O)N1CCN(Cc2ccc(SC)cc2)CC1	-	-	-	-
CCOC(=O)CNC(=O)c1ccc(C(C)C)cc1	-	-	48	-
CC(C)[C@@H](CO)Nc1ccc2ncc(-c3ccc(N)cc3)n2n1	16.7	-	-	-
N#C/C(=C(/O)CN1C(=O)c2ccccc2S1(=O)=O)c1nc2ccccc2[nH]1	-	-	-	-
N#CC(C#N)C(C#N)(C#N)C1CCCCC1=O (stereo not given)	-	-	-	-
Cc1ccc(C)c(-n2c3nc(=O)[nH]c(=O)c-3cc3cc([N+](=O)[O-])ccc32)c1	-	-	56.9	-
Cc1oc2cc(O)ccc2c(=O)c1-c1ccc2c(c1)OCCO2	-	-	-	-
Cc1csc(NC(=O)CSc2nnc(-c3ccccc3O)n2-c2ccccc2)n1	-	-	56.6	-
COc1ccc(COC(=O)N/N=C(\C)CC(=O)Nc2ccc(OC)cc2OC)cc1	-	-	-	-
CC1=C(C(=O)Nc2ccccc2C)C(c2ccc(N(C)C)cc2)NC(=O)N1 (stereo not given)	-	-	-	-
COc1ccc(-c2nc(C(N)=O)c3[nH]c(=O)n(-c4ccc(F)cc4)c3n2)cc1	-	-	36	-
Cn1c(=O)oc2cc(S(=O)(=O)N3CCN(C4CCCCC4)CC3)ccc21	-	-	-	-
Cc1cc(OCC(=O)NNC(=O)CCc2ccccc2)ccc1Br	2.3	-	-	-
Cc1ccc(-c2n[nH]c(=O)c3ccccc23)cc1S(=O)(=O)NCCO	-	-	-	-
COC(=O)c1sc2ccccc2c1NC(=O)CCc1ccccc1	-	-	-	-
C=CCOC(=O)C1=C(C)NC(=S)NC1c1ccccc1OCC (stereo not given)	-	-	-	-
COc1ccc2nc(NC(=O)c3cc([N+](=O)[O-])ccc3Cl)sc2c1	-	-	33	-
CCOc1ccccc1NC(=O)c1c(N)sc2c1CCCC2	-	-	-	-
O=C(CBr)N/N=C/c1c(O)ccc2ccccc12	-	-	-	-
Cc1noc(C)c1-c1nc(NCc2nc3ccccc3[nH]2)c2ncn(C(C)C)c2n1	-	-	49	-
CC(C)c1ccccc1OCC(=O)NN1C(=O)c2ccccc2C1=O	-	-	34	-
O=C1NC2(CCN(S(=O)(=O)c3cccs3)CC2)Oc2ccccc21	2.0	-	-	-
O=S(=O)(c1ccccc1)N1CCN(Cc2ccco2)CC1	-	-	-	-
Cn1cccc1/C=C(\C(=O)c1ccccc1)N1C=CC=CC1=C(C#N)C#N	-	-	61	-
COc1cccc(NC(=O)C2C3C=CC4(O3)C2C(=O)N(CC2CCCO2)C4C(=O)NC2CCCCC2)c1 (stereo not given)	-	-	-	-
SMILES	FBW7 activator	MITF primary	TEAD-YAP inh	GPR151 ag
Cc1cc(-c2cnc(N3CCCC3)nc2C2CCCN(C(=O)c3ccco3)C2)on1 (stereo not given)	-	-	51.0	-
O=C(Cn1cnc([N+](=O)[O-])c1[N+](=O)[O-])Nc1cc(Oc2ccccc2)cc([N+](=O)[O-])c1	-	-	42	-
CCC(C)NS(=O)(=O)c1ccc(NC(=O)Cc2ccc(OC)cc2)cc1 (stereo not given)	-	-	-	-
CCOC(=O)C1CCN(c2nc3ccc(CC)cc3s2)CC1	-	-	55	-
Clc1ccc(CNc2ncnc3ccccc23)cc1	-	-	56.5	-
O=C(CN1C(=O)COc2ccccc21)N(Cc1cccnc1)Cc1cccc(F)c1	-	-	-	-
CCC(=O)NC(c1ccccc1Cl)c1cc([N+](=O)[O-])c2cccnc2c1O (stereo not given)	-	72	-	-
CC1=C(C(=O)OCCc2ccccc2)C(c2ccccc2[N+](=O)[O-])C2=C(CCCC2=O)N1 (stereo not given)	-	-	48	-
